# Shown are actives, neighbours in structure and some others; about 10% of the full set was active somewhere.
# Gal4-VP16 FLuc – counter-screen for ROR gamma inhibitors: Gal4-VP16 reporter | Drosophila S2 Gal4-VP16 UAS-luciferase, luminescence, 20 h | Potency, µM (highest dose often 53.6 µM), without a hit: at the highest dose activity, negative = inhibition, actives largely listed as inhibitors | 3.5% of 310,000 active;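 also: Gal4-VP16 expression switched on by copper sulfate through the metallothionein promoter; % is scaled to controls: 0 for no effect and ±100 for the full control effect; nearly all actives have a fitted effect of over 50% in size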
# KB-V1 cytotox – KB-V1 MDR subline cytotoxicity; KB-V1 MDR cells viability, CellTiter-Glo, 72 h; Potency, µM (doses to about 46.1 µM), actives largely listed as cytotoxic; 3.4% of 400,000 active; AID 1347076; also: % is scaled to controls: 0 for no effect and ±100 for the full control effect; nearly all actives have a fitted effect of over 60% in size
#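 Drug-selected KB-V1 cells, grown in DMEM lacking phenol red with 10% FBS, receive compound titrations; after three days at 37 degrees C, surviving cell ATP is quantified by CellTiter-Glo luminescence and responses normalized and curve-fitted.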
# KB-3-1 tox – kills parental KB-3-1 adenocarcinoma cells; KB-3-1 viability, CellTiter-Glo ATP luminescence, 72 h; Potency, µM (series often up to 46.1 µM), hits mostly cytotoxic; 1.4% of 400,000 active; AID 1347075; also: % is scaled to controls: 0 for no effect and ±100 for the full control effect; nearly all actives have a fitted effect of over 60% in size
#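 Multi-concentration cytotoxicity screen in KB-3-1 cells grown in DMEM lacking phenol red with 10% FBS. After 72 h at 37 °C with compound, ATP-dependent luminescence was recorded.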
# RORgamma inh – inhibitors of mouse ROR gamma transcriptional activity; P51450; Drosophila S2 Gal4-RORgamma UAS-luciferase reporter, 20 h; Potency, µM (series often up to 53.6 µM), inactives show at the top dose activity change, negative = inhibition, hits mostly inhibitors; 5.4% of 310,000 active; AID 2551; also: % is scaled to controls: 0 for no effect and ±100 for the full control effect; nearly all actives have a fitted effect of over 60% in size
# Target sequence (P51450 whole entry, looked up, the tested form may be a part): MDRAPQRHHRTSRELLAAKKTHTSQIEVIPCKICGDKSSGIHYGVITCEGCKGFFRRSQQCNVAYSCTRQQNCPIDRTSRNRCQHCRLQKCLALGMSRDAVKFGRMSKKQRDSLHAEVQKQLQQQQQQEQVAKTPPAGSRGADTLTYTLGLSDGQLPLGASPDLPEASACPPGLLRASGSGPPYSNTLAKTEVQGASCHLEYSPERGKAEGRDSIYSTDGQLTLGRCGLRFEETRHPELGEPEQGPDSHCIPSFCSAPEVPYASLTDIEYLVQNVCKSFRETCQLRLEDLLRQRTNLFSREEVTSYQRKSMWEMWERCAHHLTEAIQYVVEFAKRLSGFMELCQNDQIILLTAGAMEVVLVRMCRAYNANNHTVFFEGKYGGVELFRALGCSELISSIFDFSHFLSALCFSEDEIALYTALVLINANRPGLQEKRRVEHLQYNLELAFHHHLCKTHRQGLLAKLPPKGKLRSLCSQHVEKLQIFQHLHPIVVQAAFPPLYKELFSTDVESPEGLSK
#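 A Gal4/UAS one-hybrid system in insect cells: metallothionein-promoter Gal4–ROR gamma fusion plus Photinus luciferase reporter. Copper sulfate 700 uM final, 20 hr ambient incubation, luminescent detection after 10 min with reagent.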
# SW480 rerep – induces DNA re-replication in SW480 colon adenocarcinoma cells; SW480 DNA re-replication, Hoechst DNA content imaging, 48 h; Potency, µM (series often up to 46.1 µM), inactives show top-dose re-replication activation, usual class: activators; 1.8% of 340,000 active; AID 624297; also: % of control where 0% means no effect; nearly all actives have a fitted effect of over 55% in size
#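 Compounds, transferred as 23 nL by pin tool, were incubated with cells for 48 hr; DNA content per nucleus was then quantified by Hoechst staining and fluorescence plate imaging.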
# MCF10A rereplic – induces DNA re-replication in MCF 10a normal breast cells; MCF 10A DNA re-replication, Hoechst nuclear intensity, 48 h; Potency, µM (top dose mostly 46.1 µM), for the others: at the top dose activity, positive = re-replication, actives largely listed as activators; 2.9% of 350,000 active; also: % of control where 0% means no effect; nearly all actives have a fitted effect of over 50% in size
# The depositor's hits bear a star; i = inactive; ? = inconclusive; . = not tested or not shown; [ ] = dose if it differs, or a comment. Calls follow the shape of the dose curve; as a rule, active = well fitted curve in the direction sought with a large enough effect; inconclusive = small, poorly fitted or top-dose-only effect, or another doubt; inactive = no such curve, though single readings can be large; an effect the other way counts as inactive or inconclusive. Potency is read from the fitted curve at half-maximal effect.
SMILES,Gal4-VP16 FLuc,KB-V1 cytotox,KB-3-1 tox,RORgamma inh,SW480 rerep,MCF10A rereplic
O=C(Cc1cccs1)Nc1ccccc1-c1nc2ccccc2[nH]1,3%,?,?,1%,12µM*,13µM*
COC(=O)CCC(=O)NNC(=O)c1ccc(Cl)cc1Cl,-14%,i,i,11µM*,-2%,-5%
Cc1ccnn1CC(=O)N/N=C/c1ccc([N+](=O)[O-])s1,-13%,i,?,-1%,?,12%
CC[C@H](C)[C@H](NC(=O)[C@H](CO)NC(=O)[C@H](CC(N)=O)NC(=O)[C@H](CC(C)C)NC(=O)[C@H](Cc1ccc(O)cc1)NC(=O)[C@H](CCCCN)NC(=O)[C@H](CCCCN)NC(=O)[C@@H](NC(=O)[C@H](C)NC(=O)[C@H](CCSC)NC(=O)[C@H](CCC(N)=O)NC(=O)[C@H](CCCCN)NC(=O)[C@H](CCCNC(=N)N)NC(=O)[C@H](CC(C)C)NC(=O)[C@H](CCCNC(=N)N)NC(=O)[C@@H](NC(=O)[C@H](Cc1ccc(O)cc1)NC(=O)[C@H](CC(N)=O)NC(=O)[C@H](CC(=O)O)NC(=O)[C@@H](NC(=O)[C@H](Cc1ccccc1)NC(=O)[C@@H](NC(=O)[C@H](C)NC(=O)[C@H](CC(=O)O)NC(=O)[C@H](CO)NC(=O)[C@@H](N)Cc1cnc[nH]1)C(C)C)[C@@H](C)O)[C@@H](C)O)C(C)C)C(=O)N[C@@H](CC(C)C)C(=O)N[C@@H](CC(N)=O)C(N)=O,5%,.,.,-3%,.,.
N#Cc1sc2nc(C3CC3)cc(-c3ccc(Cl)cc3)c2c1N,-6%,i,i,4%,?,5%
Cc1cc(C)c2c(CCl)cc(=O)oc2c1,12%,?,?,-5%,3.7µM*,5.2µM*
COc1cc(/C=N/NC(=O)c2cc(-c3cccn3C)n[nH]2)cc(OC)c1OC,12%,i,?,?,16%,29%
Cn1sc(NC(=O)c2ccc(Cl)cc2)nc1=O,-9%,i,i,-13%,2%,-2%
Cc1cccc(NC(=O)c2sc3nc4n(c(=O)c3c2C)N=C(c2ccc(F)cc2)CS4)c1C,.,i,i,.,.,.
Cc1cc(NC(=O)CC(C)(C)C)nc2c1c(=O)oc1ccccc12,-4%,i,i,1%,?,24%
Cc1c(C(=O)Oc2ccc(Br)cc2)sc2ncn(Cc3ccccc3F)c(=O)c12,.,i,i,.,.,.
CC(CNC(=O)c1cc(COc2ccc3ncccc3c2)on1)c1ccccc1 (stereo unspecified),10µM*,.,.,?,2%,?
CC(C)Nc1nc(NC(N)=S)nc(NC(C)C)n1,-4%,i,i,?,2%,-4%
O=C(NC1CCCCC1)C(c1ccncc1)N(Cc1ccc(F)cc1)C(=O)c1ccccn1 (stereo unspecified),4%,?,i,-3%,-3%,14%
O=C(NC1CCCCC1)C(c1ccncc1)N(Cc1ccccc1)C(=O)c1ccc(-c2ccccc2)[nH]1 (stereo unspecified),-13%,23µM*,?,39%,?,?
CCC(=O)Nc1cc2c(cc1C(=O)CC)OCCO2,2%,21µM*,i,-2%,14%,-2%
COc1cccc(C(C)(O)c2nc(-c3ccoc3)cs2)c1 (stereo unspecified),.,i,i,.,.,.
O=C1CSC(=S)N1/N=C/c1ccc(O)c(O)c1O,-13%,i,i,-16%,?,1%
CCCOc1ccc2c(c1)C(=NN=C(N)N)c1cc(OCCC)ccc1-2,-23%,?,?,14µM*,18µM*,?
COc1ccc(NC(=O)Cn2cnc3ccc(S(=O)(=O)N4CCC(C)CC4)cc3c2=O)cc1Cl,.,i,i,.,.,.
CCOc1ccc(-n2c(C)nc3cc(C(=O)NC4CCCC4)ccc32)cc1,.,i,i,.,.,.
O=C(NCc1ccccn1)c1c(O)c2cccc3c2n(c1=O)CC3,?,?,i,2.8µM*,-4%[9.22 µM],3%
CCOc1ccc(NC(=O)c2cccc(N3CCCS3(=O)=O)c2)cc1,.,i,i,.,.,.
Cc1nnc(N2CCN(c3cccc(C(F)(F)F)c3)CC2)c2c1nnn2Cc1ccccc1,.,?,i,.,.,.
COc1ccc(OC)c(C(=O)c2ccc(C(=O)Nc3ccccc3)cc2)c1,6%,23µM*,i,-16%,-10%,4%
SMILES,Gal4-VP16 FLuc,KB-V1 cytotox,KB-3-1 tox,RORgamma inh,SW480 rerep,MCF10A rereplic
C[C@H]1OC(OC2C(O)[C@@H](O)C(OC3C(O)[C@@H](O)C(O)O[C@@H]3CO)O[C@@H]2CO)[C@H](O)C(O)C1N[C@H]1C=C(CO)[C@@H](O)[C@H](O)C1O (stereo partly specified),-1%,.,.,-10%,-6%,-4%
Cc1cc(C)c(O)c(NC(=S)NC(=O)Cc2ccccc2)c1,5.6µM*,i,i,10µM*,-9%,5%
Cc1csc(NC(=O)CCCSc2nc3ccccc3s2)n1,2µM*,?,i,32µM*,-4%,18µM*
COc1ccc(C(CNC(=O)CNC(=O)c2ccccc2Cl)N2CCCC2)cc1 (stereo unspecified),.,i,i,.,-12%,24%
CCNC(=O)C(=O)NCC1CCCN1S(=O)(=O)c1cccs1 (stereo unspecified),.,i,i,.,1%,1%
COc1cccc(/C=N/NC(=O)CNC(=O)/C=C\c2ccccc2)c1O,3.2µM*,i,i,2.5µM*,-4%,0%
O=C(CNC(=O)c1cccc(F)c1)N/N=C/c1ccc([N+](=O)[O-])s1,1%,i,i,15%,18µM*,?
CC(=O)Nc1nc(NC(=O)C(Cl)(Cl)Cl)n(-c2ccccc2)n1,13µM*,i,i,7.1µM*,-8%,-5%
c1ccc(CCCNc2ncnc3nc[nH]c23)cc1,2%,i,?,2%,-12%,-4%
Cc1cc2ccccn2c1C(=O)c1ccc([N+](=O)[O-])o1,?,?,?,-41%,21µM*,?
CCCCCCC#CC1C=CC(OC(C)=O)C(COC(C)=O)O1 (stereo unspecified),-18%[10 µM],.,.,7%[10 µM],.,.
Cc1cc(=O)[nH]c2c1c(C)nn2C1CCCC1,4%,i,i,7%,-8%,10%
CCn1c(CNC(=O)c2ccc(OC)cc2)nnc1SCC(=O)Nc1ccc(C)cc1,.,i,i,.,.,.
CCOC(=O)c1sc(NNC(=O)c2ccc(C)cc2)nc1C,?,i,i,0.79µM*,-11%,26µM*
Cc1ccc(Cl)cc1N1CCN(C(=O)CSc2cc(=O)n(C)c3ccccc23)CC1,.,i,i,.,.,.
O=C1CSC(=S)N1/N=C/c1cc(Br)ccc1O,?,.,.,11µM*,.,.
Cc1cc(-c2csc3nc[nH]c(=S)c23)cc(C)c1C,0.56µM*,?,?,0.32µM*,?,?
COc1cc(/C=C/c2ccc3cccc(OC)c3n2)c(OC(C)=O)c([N+](=O)[O-])c1,?,?,?,?,?,6.5µM*
Cc1ccc(S(=O)(=O)N2[C@H](CC(=O)Oc3ccccc3)OC[C@@H]2C(C)C)cc1,.,i,i,.,.,.
CCN(CC(=O)Nc1ccc2c(c1)OCCO2)Cc1nc2cc(Cl)ccc2c(=O)[nH]1,.,21µM*,i,.,-1%,?
C=CCN1C(=O)C(Cc2ccc(C)cc2)S/C1=N/N=C/c1ccco1 (stereo unspecified),-8%[0.365 µM],?,i,-5%,-6%,1%
